Some of the results follow. Active and inactive are the calls of the source. No rule for the calls is given here.
test: Assay for Inhibitors of Influenza NS1 Protein Function: Influenza virus replication assay in MDCK cells infected with virus A/PR/8/34; conditions: MDCK infected influenza A/PR/8/34, virus titer TCID50, at 5 µM; viability: measured here: MDCK cell viability, stronger effect = higher value; virus titer (log TCID50): stronger effect = lower value
Description: NIH Chemical Genomics Center [NCGC]
NIH Molecular Libraries Probe Centers Network [MLPCN]
Assay Submitter (PI): Daniel Engel
Influenza is a world-wide public health problem and emerging forms of the virus have the potential to cause a pandemic of equal or greater magnitude to the outbreaks recorded in 1918, 1957 or 1968. Vaccine development is proceeding and there also exist two classes of anti-influenza compounds. However these therapeutic modalities are neither fully effective nor widely enough available to fulfill global needs. In addition their potential usefulness against newly emergent strains is not known. Efforts are needed to develop novel agents against influenza virus, including broad-spectrum agents. Identification of small molecules that inhibit NS1 function either directly or by interfering with specific cellular pathways may be a key to increasing our defense against the virus.
We have miniaturized and optimized a cell based assay in which NS1 from influenza A is expressed in the budding yeast S. cerevisiae. NS1 is a multi-functional protein that counters the host innate immune response and facilitates viral versus cellular gene expression. Expression of NS1 causes a pronounced slow growth phenotype in yeast due to its intrinsic molecular activities. Small molecules that suppress the slow growth phenotype can be identified by a straightforward growth recovery assay using optical density (OD) as the measurement. The same yeast strain not expressing NS1 was used as positive control in the yeast growth recovery assay. The present experiment attempted to confirm the activity of compounds observed in the primary screen.
This assay confirms the activity of compounds from the primary screen by measuring their affect on viral replication.
Protocol details are given in Basu et al. J. Vir. 83(4):1881-1891 2009. […] All media and sera were from Invitrogen. […] Confluent cell monolayers were infected at a multiplicity of infection (MOI) of 0.1 for 48 h in the presence or absence of 5uM compound. Compounds were added at the beginning of infection and were present throughout the infection. After 48 h virus titers were determined by standard TCID50 analysis.

| SMILES | virus titer (log TCID50) | viability [%] |
| --- | --- | --- |
| Cc1ccc(Cn2c(C)nc3c(c2=O)c2nc4ccccc4nc2n3Cc2ccco2)cc1 | 7.5 log10 TCID50 (active) | 101 |
| O=C1c2cccc(OCC(=O)N3N=C(c4cccs4)CC3c3ccc(F)cc3)c2CCN1Cc1ccccc1 (stereo not given) | 8.5 log10 TCID50 (inactive) | 91 |
| CCCc1cc(=O)[nH]c(SCC(=O)c2cc(C)n(CCC)c2C)n1 | 7.5 log10 TCID50 (active) | 95.4 |
| O=c1cc(O)nc(SCc2ccccc2Cl)[nH]1 | 7.66 log10 TCID50 (inactive) | 104 |
| Cc1cc(C)c2cc(CN(Cc3nnnn3Cc3ccc(F)cc3)C3CCCC3)c(=O)[nH]c2c1 | 8.5 log10 TCID50 (inactive) | 103 |

— PubChem BioAssay AID504647 (National Center for Advancing Translational Sciences (NCATS), 2011)
